# Source: PubChem (National Center for Advancing Translational Sciences (NCATS))
# Compounds with a hit are over-represented: about 4.8% of the library has one in this group of screens.
# ATXN viability: Viability Counterscreen for Primary qHTS for Inhibitors of ATXN expression; Potency, µM (series often up to 56.7 µM), actives largely listed as cytotoxic; S2 cells (HEK-293 line with an ATXN2-luciferase reporter) viability, CellTiter-Fluor protease fluorescence, 24 h; 400,000 tested, 0.49% active; further: potency means the concentration at half of the fitted maximal effect; nearly all actives have a fitted effect of over 40% in size
# DRD3 agonist: qHTS of D3 Dopamine Receptor Agonist: qHTS; max activation, %; 410,000 tested, 0.58% active; D(3) dopamine receptor (Homo sapiens), P35462; D3R DiscoveRx beta-arrestin cells, luminescence, 90 min; in the data active means max activation above about 30%; further: 0% is about no effect
# Target sequence (P35462 whole entry, looked up): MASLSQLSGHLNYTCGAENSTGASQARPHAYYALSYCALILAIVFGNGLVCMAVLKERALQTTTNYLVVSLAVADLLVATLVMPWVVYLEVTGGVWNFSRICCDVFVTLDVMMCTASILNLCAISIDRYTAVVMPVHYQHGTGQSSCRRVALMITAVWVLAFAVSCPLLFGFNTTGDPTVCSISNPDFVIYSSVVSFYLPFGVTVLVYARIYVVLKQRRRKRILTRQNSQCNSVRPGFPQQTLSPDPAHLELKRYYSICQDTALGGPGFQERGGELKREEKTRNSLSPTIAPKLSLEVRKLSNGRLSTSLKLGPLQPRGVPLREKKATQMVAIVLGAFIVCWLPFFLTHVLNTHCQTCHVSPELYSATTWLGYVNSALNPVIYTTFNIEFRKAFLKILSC
#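 Agonist mode: compounds and dopamine controls were applied to plated cells for 90 min at 37 degrees C after an overnight attachment at 1500 cells/well. Luminescent read-out followed 30 - 60 minutes at room temperature with DiscoveRx detection reagent.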
# DRD3 antagonist: qHTS of D3 Dopamine Receptor Antagonist: qHTS. D(3) dopamine receptor (Homo sapiens), P35462. D3R cells, DiscoveRx beta-arrestin luminescence, antagonist mode; active compounds read low. max response, negative = inhibition, %. 360,000 tested, 2.5% active. AID 652054, 2013; in the data active means max response below about -50%; inconclusive means no clear call, values can overlap the other calls; further: on the % scale 0 is the no-effect control and ±100 the full control effect
#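 Cells expressing the human receptor were seeded at 1500 cells/well, incubated overnight at 37 degrees C in 5% CO2, then exposed to library compounds with dopamine controls for 90 minutes at 37 degrees C before luminescent detection.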
# HepG2 tox: qHTS for Inhibitors of TGF-b: Cytotox Counterscreen; HepG2 CAGA-GFP viability, ATP luminescence, 18 h; Potency, µM (series often up to 46.1 µM), for inactives: at the highest dose activity change, negative = cytotoxicity, hits mostly cytotoxic; 410,000 tested, 0.76% active; AID 588856, 2011; further: potency means the concentration at half of the fitted maximal effect
#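 HepG2 CAGA-GFP cells (1000/well, DMEM with 1% FBS) received compound, then TGF-beta at 500 pg/mL final, and were incubated 18 hours at 37 degrees C. Viability was read by CellTiter-Glo luminescence. Media-only wells were set as complete cell-killing and DMSO as no toxicity.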
# ATXN2 expr inh: Primary qHTS for Inhibitors of ATXN expression | HEK-293 ATXN2-luciferase reporter, luminescence, 24 h | AID 1745845, 2022 | 360,000 tested, 0.72% active | Potency, µM (series often up to 57 µM), for the others: top-dose activity change, negative = inhibition, hits mostly inhibitors; further: potency means the concentration at half of the fitted maximal effect; on the % scale 0 is the no-effect control and ±100 the full control effect; nearly all actives have a fitted effect of over 55% in size
#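 qHTS (up to 57 uM final) was run with 24 h compound exposure of reporter cells at 37 °C. Each well was multiplexed: SteadyGlo luminescence measured ATXN2-luciferase expression after a fluorogenic Gly-Phe-AFC viability readout (25 uM final).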
# TGFb SMAD3 inh: qHTS for Inhibitors of TGF-b; HepG2 CAGA-GFP TGF-b/SMAD3 reporter, GFP fluorescence, 18 h; TGF-beta stimulated, 500 pg/mL final; Potency, µM (top dose mostly 46.1 µM), without a hit: at the highest dose activity, negative = inhibition, most hits filed as inhibitors; 410,000 tested, 1.2% active; further: potency means the concentration at half of the fitted maximal effect; on the % scale 0 is the no-effect control and ±100 the full control effect; nearly all actives have a fitted effect of over 65% in size
#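 HEPG2 CAGA-GFP cells (1000/well, DMEM with 1% FBS) were pre-incubated 2 h at 37 degrees C, given compound by pin tool, then stimulated with TGF-beta at 500 pg/mL final for 18 h before per-cell GFP fluorescence imaging.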
# * = called active by the depositor; i = inactive; ? = inconclusive; · = no result given; ! = not confirmed by another sample. Unless noted, the call rests on the fitted dose curve; in most records, active means well fitted curve in the direction sought with a large enough effect; inconclusive means small, poorly fitted or top-dose-only effect, or another doubt; inactive means no such curve, though single readings can be large; an effect the other way counts as inactive or inconclusive.
SMILES,ATXN viability,DRD3 agonist,DRD3 antagonist,HepG2 tox,ATXN2 expr inh,TGFb SMAD3 inh
COc1cc(C(=S)N2CCOCC2)cc(OC)c1OC(=O)c1ccccc1Cl,i,-1.7,3.5,-19.4%,·,-19.2%
CCOCc1nc(N)nc(N)c1-c1cccc(Cl)c1,i,-1.7,58.2,11.2µM*,·,0.2%
CCOC(=O)CN1C(=O)S/C(=C\c2ccc(-c3ccc(C(=O)O)c(Cl)c3)o2)C1=O,i,1.1,20.9,5.7%,-46.5%,12.4%
COc1ccc(C(=O)c2[nH]c(N)c(C(N)=O)c2-c2ccc(OC)c(OC)c2)cc1,i,7.3,14.4,·,21.4%,·
Cc1cccc(N2CCN(CC(O)COc3ccc(Cl)cc3)CC2)c1 (configuration not stated),i,2.5,-80.2*,0.3%,·,8.6%
Cc1cc2c(cc1S(=O)(=O)NCc1ccc(F)cc1)OCCN2C,·,-2.4,·,-20.0%,·,-13.0%
COc1ccc(NC(=O)CN(C)S(=O)(=O)c2ccc(C(=O)N3CCOCC3)s2)cc1,i,-8.9,·,-6.0%,1.9%,-9.7%
Cc1cc(NC(c2ccc(Cl)cc2)c2ccc3cccnc3c2O)no1 (configuration not stated),?,7.1,6.1,-10.2%,3.16µM*,?
Cc1cccc(NC(=O)c2ccc(-n3c(C)nnc3C)cc2)c1,i,4.7,·,-2.0%,5.5%,6.7%
COc1ccc(CNCC(O)(c2ccc(Cl)cc2)c2ccc(Cl)cc2)cc1,?,0.4,6.4,10µM*,?,0.0%
COc1ccnc(CSC(N)=Nc2ccccc2C(F)(F)F)c1,i,-11.0,-10.1,-18.8%,15.6%,-19.5%
COc1cc(C)c(Sc2cnc(NC(=O)c3ccc(CNC(C)C(C)(C)C)cc3)s2)cc1C(=O)N1CCN(C(C)=O)CC1 (configuration not stated),·,·,·,·,8.63µM*,·
CC(=O)NCCNC(=O)C1(C)Cc2c(-c3ccc(C(N)=O)cc3)ccnc2O1 (configuration not stated),i,4.1,22.2,4.2%,10.4%,27.1%
O=C1[C@H](Cc2ccccc2)NCC=CC[C@H](c2ccc(Cl)cc2)N1Cc1ccc(Cl)cc1,31.6µM*,4.2,0.0,-59.9%,?,?
COc1ccc(CN2CCOc3ccc(CN4CCC(O)CC4)cc3C2)c(OC)c1OC,i,·,·,·,·,·
Cc1[nH]nc2nc(SCC(=O)NCC3CCCO3)n(-c3ccc(Br)cc3)c(=N)c12 (configuration not stated),i,6.4,-50.4*,2.5%,61.7%,-2.1%
COc1cc(=O)n2c(c1C(=O)NCc1nonc1C)CCN(C(=O)c1cccc(C)c1C)CC2,i,·,·,·,·,·
CCc1cc(-c2[nH]ncc2-c2ccc(OC)cc2)c(O)cc1O,i,1.4,-5.2,-28.4%,?,-27.2%
CC1C(c2ccccc2)N(C)C(c2ccccc2)CC1(O)c1ccccc1 (configuration not stated),?,-7.6,?,22.4µM*,?,?
COc1ccccc1N1CCN(Cc2cc(=O)oc3ccccc23)CC1,i,5.5,6.2,2.9%,1.2%,-24.4%
O=C(C1CCN(C2CCN(C/C=C/c3ccccc3)CC2)CC1)N1CCOCC1,i,-4.4,-1.2,-13.8%,-12.5%,-3.1%
O=C(C[N+]1(CC(O)c2ccccc2)CCOCC1)c1ccccc1 (configuration not stated),·,·,·,-40.6%,·,-25.7%
COc1ccc(C(=O)NNc2ccccc2)cc1,i,-1.3,2.8,-0.2%,-1.4%,-12.1%
CCOC(=O)c1ccc(N2C(=O)c3n[nH]c(-c4ccco4)c3C2c2ccc(F)cc2)cc1 (configuration not stated),?,9.0,·,22.4µM*,?,?
CC1=C(c2ccc(C)cc2)S(=O)(=O)N(Cc2ccc(C(=O)Nc3ccc(C)c(F)c3)cc2)C1=O,i,-10.8,·,-10.9%,-22.5%,?
SMILES,ATXN viability,DRD3 agonist,DRD3 antagonist,HepG2 tox,ATXN2 expr inh,TGFb SMAD3 inh
CCCc1ccc(C2Sc3ccccc3NC3=C2C(=O)c2ccccc23)cc1 (configuration not stated),·,0.1,·,-39.3%,?,?
COc1cc(OC)c(OC)cc1CN1CCCC(C(=O)c2ccccc2SC)C1 (configuration not stated),i,-7.0,-60.5*,-15.5%,-21.3%,-7.3%
CCCc1cc(=O)oc2c3c(c4c(c12)OC(C)(C)C=C4)OC(C)C(C)C3O (configuration not stated),?,6.5,17.4,7.94µM*,?,?
CSc1nnc(NC(=O)C23CC4CC(CC(C4)C2)C3)s1,i,25.2,8.2,1.7%,56.8%,-15.0%
CC(C)=CCC/C(C)=C/CNC(=O)C[C@H]1C[C@H](C(=O)N(C(C)C)C(C)C)[C@@]2(C)c3[nH]c4cc(-c5ccco5)ccc4c3CCN2C1=O,?,10.7,0.2,-45.7%,?,12.6µM*
COc1cc(C)c(C(=O)CC(=O)c2c(C)cc(OC)cc2C)c(C)c1,i,19.0,-14.8,-63.3%,25.1µM*,5.9%
CCOC(=O)C(=Cc1ccc(-n2ccnc2)cc1)C(=O)OCC,·,-1.7,-55.6*,-81.8%,?,?
Cc1ccc(S(=O)(=O)N2CCCCC2C(=O)N2CCN(Cc3ccccc3)CC2)cc1 (configuration not stated),i,-45.4,-51.9*,-10.1%,-7.7%,-0.8%
CCNC(=S)Nc1cc(C)ccn1,i,4.9,3.6,1µM*,7.0%,-14.2%
C=CCc1ccccc1OCC(O)CN1CCOCC1 (configuration not stated),i,-1.7,1.4,-47.2%,-7.4%,0.0%
CC[C@@]1([C@@H]2O[C@@H]([C@H]3O[C@@](O)(CO)[C@H](C)C[C@@H]3C)C[C@@H]2C)CC[C@H]([C@]2(C)CC[C@]3(C[C@H](O)[C@@H](C)[C@@H]([C@@H](C)[C@@H](OC)[C@H](C)C(=O)O)O3)O2)O1 (stereo in doubt),?,75.0*!,·,·,·,·
OC(c1ccccc1)(c1ccccc1)C1CCN(CCCOc2cccc(OC(F)(F)F)c2)CC1,·,-13.5,-80.5*,·,?,·
C[C@H]1C(=O)N(S(=O)(=O)c2ccccc2[N+](=O)[O-])[C@H]1c1ccc(-c2ccccc2)cc1,·,·,·,3.4%,·,-8.9%
CCCCCCNC(=O)c1cn(CC)c2cc(N3CCN(C)CC3)c(F)cc2c1=O,?,-5.8,-25.4,12.6µM*,?,?
CCOC(=O)c1ccc(NC(=O)c2ccc(=O)n(Cc3cccc(C)c3)c2)cc1,i,-2.9,·,-41.4%,?,-17.7%
